From PMC4336329 (PLoS ONE, 2015) come the findings set out here.

Among all 310,000 compounds or so, about 14,000 (4.5%) showed an effect of 50% or more. The effect is printed as a negative number. Shown is part of a subset that was picked to be rich in strong results.
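Also: peak tail current of the secondary pulse compared with the same well before compound.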

Chain of human ether-à-go-go-related gene (hERG) potassium channel (Q12809 whole entry, looked up): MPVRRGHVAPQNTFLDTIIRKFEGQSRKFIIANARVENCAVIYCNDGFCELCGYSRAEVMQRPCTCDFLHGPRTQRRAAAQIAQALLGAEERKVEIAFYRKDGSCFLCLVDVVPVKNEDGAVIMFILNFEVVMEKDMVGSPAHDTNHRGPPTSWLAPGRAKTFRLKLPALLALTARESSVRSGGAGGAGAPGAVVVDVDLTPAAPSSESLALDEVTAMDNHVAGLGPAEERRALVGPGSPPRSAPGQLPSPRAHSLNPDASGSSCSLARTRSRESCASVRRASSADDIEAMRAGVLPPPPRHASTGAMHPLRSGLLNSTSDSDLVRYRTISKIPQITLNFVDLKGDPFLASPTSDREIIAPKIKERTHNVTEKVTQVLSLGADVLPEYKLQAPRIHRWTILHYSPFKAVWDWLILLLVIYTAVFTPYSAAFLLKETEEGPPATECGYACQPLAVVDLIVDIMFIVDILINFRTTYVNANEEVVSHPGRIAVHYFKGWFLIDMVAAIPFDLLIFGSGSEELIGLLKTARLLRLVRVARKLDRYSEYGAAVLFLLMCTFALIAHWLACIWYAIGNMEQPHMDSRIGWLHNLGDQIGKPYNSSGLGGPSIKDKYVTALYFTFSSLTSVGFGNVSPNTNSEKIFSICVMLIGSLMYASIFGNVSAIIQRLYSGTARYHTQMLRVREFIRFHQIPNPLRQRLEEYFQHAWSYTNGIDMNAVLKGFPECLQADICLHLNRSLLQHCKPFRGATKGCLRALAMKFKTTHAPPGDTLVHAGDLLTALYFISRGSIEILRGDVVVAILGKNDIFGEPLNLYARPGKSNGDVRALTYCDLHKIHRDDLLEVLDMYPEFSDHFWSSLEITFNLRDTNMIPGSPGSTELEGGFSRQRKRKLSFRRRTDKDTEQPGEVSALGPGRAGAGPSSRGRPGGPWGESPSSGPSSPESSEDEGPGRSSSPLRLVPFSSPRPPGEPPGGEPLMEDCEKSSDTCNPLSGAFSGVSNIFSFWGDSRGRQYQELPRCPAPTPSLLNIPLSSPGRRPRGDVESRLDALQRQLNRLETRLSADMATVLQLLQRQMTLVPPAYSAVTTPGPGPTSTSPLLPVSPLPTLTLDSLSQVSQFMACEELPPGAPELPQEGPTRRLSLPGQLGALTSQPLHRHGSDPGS

This assay addresses human ether-à-go-go-related gene (hERG) potassium channel (human, UniProt Q12809). The assay can be described thus: primary screen, population patch clamp on CHO cells stably expressing hERG; higher = less effect of the substance.
On to `Cc1nc(-c2ccccc2)sc1C1(C)CC(c2ccc(C#N)cc2)=NO1` (stereo not shown), for which the “hERG current change (%, negative = inhibition) at 10uM” value is listed as -3.07%. As to `O=C(/C=C/c1cccc([N+](=O)[O-])c1)N1CCOCC1`, the “hERG current change (%, negative = inhibition) at 10uM” value was -3.86%. On to `O=C(c1ccc(-n2cncn2)c([N+](=O)[O-])c1)N1CCN(S(=O)(=O)c2ccc(F)c(F)c2)CC1`, for which the “hERG current change (%, negative = inhibition) at 10uM” value was -72.7%. In the case of `O=C1c2ccccc2C(=O)N1CNc1ccccc1`, the “hERG current change (%, negative = inhibition) at 10uM” value turned out to be 18.7%. For `CCOc1ccc(NC(=O)Nc2ccon2)cc1`, the “hERG current change (%, negative = inhibition) at 10uM” value is listed as 16.7%. `CN(c1cccc2cccnc12)S(=O)(=O)c1ccccc1`: the “hERG current change (%, negative = inhibition) at 10uM” value turned out to be -8.43%. Take `CC(C)(C)c1cc(CN2CCN(CCO)CC2)cc(C(C)(C)C)c1O`: the “hERG current change (%, negative = inhibition) at 10uM” value is listed as -19%. The figure for `O=C(Cn1cnc2c(nnn2Cc2ccc(F)cc2)c1=O)NCc1ccco1` is -18.2%; for `COc1ccc(/C=N\NC(=O)c2cc(O)c(O)c(O)c2)cc1CN1CCN(c2ccc(F)cc2)CC1` it is 14.6%; for `CC1CCCCN1CCCNC(=O)c1nn(C)c2c1CSc1ccccc1-2` (stereo not shown) it is -67.1%. Regarding `C=CCn1c(SCc2csc(C)n2)nc2sc3c(c2c1=O)CCCCC3`, the “hERG current change (%, negative = inhibition) at 10uM” value is -8.41%.

Take `Cc1cccc(C)c1NC(=O)Cn1c(=O)n(CCCC(=O)NC2CCN(Cc3ccccc3)CC2)c(=O)c2ccccc21`: the “hERG current change (%, negative = inhibition) at 10uM” value is reported as -58.6%. For `O=C(/C=C/c1cn(-c2ccccc2)nc1-c1ccc2c(c1)OCCO2)NCCO`, the “hERG current change (%, negative = inhibition) at 10uM” value is -51.1%. With `CC(=O)Nc1ccc(N(C(=O)c2cnccn2)C(C(=O)NC2CCCCC2)c2ccc(F)cc2)cc1` (stereo not shown) the figure was 0.645%. Regarding `COc1c(C)cc(C(=O)C2CCCN(Cc3cnc(C)s3)C2)cc1C` (stereo not shown), the “hERG current change (%, negative = inhibition) at 10uM” value is on record as -7.68%. With `O=C(NCC(c1ccco1)N1CCc2ccccc2C1)c1ccc([N+](=O)[O-])cc1` (stereo not shown) the figure was -58.1%. With `Cc1ccc(C(=O)N2CCN(c3ccccc3)CC2)cc1C`, the “hERG current change (%, negative = inhibition) at 10uM” value worked out at 4.41%.

With `O=C(COc1ccc(F)cc1)NCC1(N2CCOCC2)CCCCC1`, the “hERG current change (%, negative = inhibition) at 10uM” value is recorded as -27.9%. As for `Cc1c(C(=O)NCc2ccc(S(N)(=O)=O)cc2)oc2ccc(Cl)cc12`, the “hERG current change (%, negative = inhibition) at 10uM” value came to 10%.

Consider `COc1ccc(/C=N/N2CCN(Cc3ccccc3)CC2)cc1`, for which the “hERG current change (%, negative = inhibition) at 10uM” value is given as -2.63%. With `CCN(CC)CCn1cnc2c1c(=O)n(CCOC(=O)c1cc(OC)c(OC)c(OC)c1)c(=O)n2C.Cl` the figure was -60.3%. Take `CC(=O)c1ccc(OCc2cc(=O)n3ccsc3n2)cc1`: the “hERG current change (%, negative = inhibition) at 10uM” value was determined as -1.4%. With `CC1CCC2(CC1)NC(=O)N(CC(=O)NCc1cccs1)C2=O` (stereo not shown), the “hERG current change (%, negative = inhibition) at 10uM” value is on record as 1.95%. For the compound `COc1ccc(OC)c(CC(=O)O)c1`, the “hERG current change (%, negative = inhibition) at 10uM” value is listed as 10.8%. Consider `Cc1cc2nccc(-c3ccccn3)n2n1`, for which the “hERG current change (%, negative = inhibition) at 10uM” value is given as 28.3%. The figure for `COc1ccc(/C=C2\SC(=S)N(NS(=O)(=O)c3ccccc3)C2=O)c(OC)c1` is -33.1%. Take `O=C(NC1CCCCC1)C(c1ccc2ncccc2c1)N(Cc1ccc(F)cc1)C(=O)c1cccs1` (stereo not shown): the “hERG current change (%, negative = inhibition) at 10uM” value was determined as -22%. Turning to `O=C(CSc1nnc(CNC(=O)c2ccco2)o1)Nc1ccccc1`, the “hERG current change (%, negative = inhibition) at 10uM” value turned out to be 17.2%. Turning to `COc1ccc(CCn2c(=N)c(C(=O)NC3CCCC3)cc3c(=O)n4ccccc4nc32)cc1`, the “hERG current change (%, negative = inhibition) at 10uM” value is on record as -81.9%. For the compound `COc1ccc(C(=O)NC2CCN(CC(=O)NC3CCCCC3)CC2)cc1`, the “hERG current change (%, negative = inhibition) at 10uM” value is recorded as -17.3%. With `Cc1ccc(C(=O)c2ccc(C(F)(F)F)cc2)cc1` the figure was 7.79%.
